This note sets out measurements from PubChem BioAssay (NCATS).

The structures appear in SMILES notation. Where “and” joins values, the source holds several entries; their conditions need not be identical. Equal values may be shown once. Records with an inconclusive call do not appear. Values without a mark were called inactive. Calls of active or inactive are those of the source. Calls come from the whole dose curve; as a rule, active = well fitted inhibition curve with a large enough effect; inconclusive = small, poorly fitted or top-dose-only effect; inactive = flat fitted curve, though single readings scatter.

In one test the test system is CRL-7250. The test is described as follows: Cytotoxic Profiling of Annotated Libraries Using Quantitative High-Throughput Screening (AID 1296008). For max response: % is set by controls: 0 for no effect and ±100 for the full control effect. Note: potency is the fitted concentration of half-maximal effect. The note with it: Five cell lines viability, CellTiter-Glo ATP luminescence, 48-72 h; max response: hits give low values. The procedure, abridged: (§1)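 Compounds were pin-transferred onto cells and incubated 48 or 72 hr at 37 degree Celsius, 95% humidity. CellTiter-Glo was added, plates sat 10 min at room temperature, then ATP-coupled luminescence was imaged as the viability read-out.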

A further test deals with HEK293. Described as above. The note with it: Five cell lines viability, CellTiter-Glo ATP luminescence, 48-72 h; max response: hits give low values. The procedure, abridged:
as §1
Background: In ATP-based viability assays light output follows the ATP content of the culture.

The subject of test [1] is HaCat. Described as above. To be noted: Five cell lines viability, CellTiter-Glo ATP luminescence, 48-72 h; max response: hits give low values. The procedure, abridged: as §1
For another test, the system named is KB-3-1. The description is as above. The note with it: Five cell lines viability, CellTiter-Glo ATP luminescence, 48-72 h; max response: hits give low values. The procedure, abridged: as §1
The subject of test [2] is NIH3T3. The description is as above. The note with it: Five cell lines viability, CellTiter-Glo ATP luminescence, 48-72 h; max response: hits give low values. The procedure, abridged:
as §1

A further test relates to MCC-13. In words: qHTS assay to identify novel small-molecules to repurpose for Merkel cell carcinoma treatment (AID 1296009). Note: potency is the fitted concentration of half-maximal effect. The note with it: MCC and control cell lines, CellTiter-Glo viability, 72 h; series mostly up to 46 µM. The procedure, abridged:
(§2)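 Cells exposed to NPC (8-point) and MIPE (11-point) compound dilutions for 72 hr at 37 degree celsius; viability read by CellTiter-Glo luminescence, normalized to no-cell and DMSO in-plate controls.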
In general terms: In qHTS, concentration-response curves come from the screen itself.

For the next test, the system named is MCC-26. The test is described as above. The note with it: MCC and control cell lines, CellTiter-Glo viability, 72 h; series mostly up to 46 µM. The procedure, abridged: as §2
The next test has as its system MKL-1. Described as above. To be noted: MCC and control cell lines, CellTiter-Glo viability, 72 h; series mostly up to 46 µM. The procedure, abridged:
as §2

In the next test the test system is MKL-2. Described as above. To be noted: MCC and control cell lines, CellTiter-Glo viability, 72 h; series mostly up to 46 µM. The procedure, abridged:
as §2

A further test concerns UISO. The test is described as above. To be noted: MCC and control cell lines, CellTiter-Glo viability, 72 h; series mostly up to 46 µM. The procedure, abridged: as §2
Another test concerns PC26. The test is described as follows: qHTS profiling for inhibitors of Plasmodium falciparum proliferation (AID 504749).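 Note: 0% = DMSO vehicle and full inhibition = artemisinin control.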 To be noted: P. falciparum in erythrocytes, SYBR Green DNA, 72 h; series mostly up to 28.7 µM. The procedure, abridged: (§3)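 P. falciparum-infected erythrocytes (0.3% parasitemia, 2.5% hematocrit final) were exposed to compounds for 72 h at 37 C in 5% CO2, then lysed with SYBR Green buffer overnight at room temperature; parasite DNA fluorescence was normalized to artemisinin and DMSO controls.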

In another test the test system is PC49. The description is as above. To be noted: P. falciparum in erythrocytes, SYBR Green DNA, 72 h; series mostly up to 28.7 µM. The procedure, abridged:
as §3

For the next test, the system named is SC27B. The test is described as above. To be noted: P. falciparum in erythrocytes, SYBR Green DNA, 72 h; series mostly up to 28.7 µM. The procedure, abridged:
as §3

For another test, the system named is TAB109. The test is described as above. The note with it: P. falciparum in erythrocytes, SYBR Green DNA, 72 h; series mostly up to 28.7 µM. The procedure, abridged:
as §3

The next test concerns TAB113. Described as above. The note with it: P. falciparum in erythrocytes, SYBR Green DNA, 72 h; series mostly up to 28.7 µM. The procedure, abridged:
as §3

A further test relates to TAB165. The description is as above. The note with it: P. falciparum in erythrocytes, SYBR Green DNA, 72 h; series mostly up to 28.7 µM. The procedure, abridged:
as §3

In another test the test system is W2. The description is as above. The note with it: P. falciparum in erythrocytes, SYBR Green DNA, 72 h; series mostly up to 28.7 µM. The procedure, abridged:
as §3

For test [3], the system named is HACAT. In words: qHTS assay to identify novel small-molecules to repurpose for Merkel cell carcinoma treatment (AID 1296009). Note: potency is the fitted concentration of half-maximal effect. To be noted: MCC and control cell lines, CellTiter-Glo viability, 72 h; series mostly up to 44.8 µM. The procedure, abridged: as §2
Test [4] concerns NIH3T3. Described as above. The note with it: MCC and control cell lines, CellTiter-Glo viability, 72 h; at 44.8 µM (top of the series) unless noted. The procedure, abridged: as §2
The subject of a further test is HEK293T. Described as above. The note with it: MCC and control cell lines, CellTiter-Glo viability, 72 h; at 44.8 µM (top of the series) unless noted. The procedure, abridged: as §2
Note: nearly all actives have a fitted effect of over 60% in size.

Take `C#Cc1cccc(Nc2ncnc3cc(OC)c(OCCCCCCC(=O)NO)cc23)c1`: the Potency with CRL-7250 is 4.69 µM (active); in the test with HEK293, 1.05 µM (active) and 4.61 µM (active); with HaCat [1], 2.64 µM (active) and 6.51 µM (active); with KB-3-1 it was 1.48 µM (active) and 4.11 µM (active); with NIH3T3 [2], 13.2 µM (active); in the test on MCC-13 it was 16.6 µM (active). Further, the Potency in the test on MCC-26 is 10.5 µM (active); in the test with MKL-1, 0.935 µM (active); in the test with MKL-2, 0.105 µM (active); in the test with UISO it was 2.09 µM (active).

With `CN1CCN(Cc2ccc(NC(=O)Nc3ccc(Oc4cc(NC(=O)C5CC5)ncn4)cc3)cc2C(F)(F)F)CC1`, the Potency was 418 nM (active) and 1.3 µM (active) in the test on CRL-7250; 184 nM (active) in the test on HEK293; 743 nM (active) and 920 nM (active) in the test with HaCat [1]; 132 nM (active) and 206 nM (active) with KB-3-1; 0.59 µM (active) in the test with NIH3T3 [2]; 2.35 µM (active) with MCC-13. Moreover, the Potency in the test with MCC-26 was 1.18 µM (active); in the test on MKL-1, 0.372 µM (active); in the test with MKL-2, 0.264 µM (active); with UISO, 0.332 µM (active).

As to `CC=CC1=C(C(=O)O)N2C(=O)[C@H](NC(=O)[C@H](N)c3ccc(O)cc3)[C@@H]2SC1`, the Potency entry with PC26, in the test with PC49, in the test with SC27B, in the test with TAB109, in the test with TAB113 and in the test with TAB165 was “inactive” each time. The Potency result in the test on W2, in the test with MCC-13, with MCC-26, in the test with MKL-1, in the test on MKL-2 and with UISO was “inactive” in each case. In addition, the max response with CRL-7250 is 1.71%; in the test with HEK293, -2.68%; with HaCat [1] it was -17%; in the test with KB-3-1, 1.31%; in the test on NIH3T3 [2], 1.07%.

Consider `CC(C)c1cnn2c(NCc3ccccc3)cc(N[C@@H](CO)[C@H](O)CO)nc12`, for which the Potency is 0.296 µM (active) in the test with CRL-7250; 332 nM (active) and 1.03 µM (active) in the test with HEK293; 469 nM (active) and 4.11 µM (active) with HaCat [1]; 731 nM (active) in the test with KB-3-1; 935 nM (active) and 3.66 µM (active) with NIH3T3 [2]; 1.66 µM (active) in the test with MCC-13. Also, the Potency with MCC-26 is 0.743 µM (active); in the test with MKL-2, 1.05 µM (active).

For `COc1cccc2nc(-c3cccs3)nc(NN3C(=O)C=C(C)C3=O)c12`, the Potency in the test on CRL-7250 is 2.09 µM (active) and 6.51 µM (active); in the test on HEK293 it was 418 nM (active) and 517 nM (active); in the test on HaCat [1], 23.5 µM (active); in the test with KB-3-1, 5.9 µM (active) and 10.3 µM (active); with NIH3T3 [2], 1.48 µM (active) and 820 nM (active); with MCC-13, 2.64 µM (active). Moreover, the Potency with MKL-2 was 0.935 µM (active). The Potency result in the test on MCC-26 was “inactive”.

Regarding `N#Cc1c(O)c2c(-c3ccc(-c4ccccc4O)cc3)csc2[nH]c1=O`, the max response was -0.58% and 1.34% in the test on CRL-7250; 3.13% and -14.8% in the test with HEK293; -1.37% in the test with NIH3T3 [2]. The call in the test on HaCat [1], in the test with KB-3-1, with NIH3T3 [2] and in the test on NIH3T3 [4] was inactive. The Potency entry in the test with HACAT [3], with MCC-13, in the test with MCC-26, in the test with MKL-1, with MKL-2 and in the test with UISO was “inactive” in each case.

As to `CC(C)(C)c1cc(C(C)(C)C)c(NC(=O)c2c[nH]c3ccccc3c2=O)cc1O`, the compound was classed as inactive in the test with CRL-7250, in the test with HEK293, in the test with HaCat [1], in the test with NIH3T3 [2], in the test with HEK293T and with NIH3T3 [4]. The max response with KB-3-1 was -1.43%. Besides, the Potency entry with HACAT [3], in the test with MCC-13, in the test on MCC-26, in the test on MKL-1, in the test on MKL-2 and with UISO was “inactive” each time.

As to `Cc1nc2cnc3ccc(C#Cc4cccnc4)cc3c2n1-c1ccc(C(C)(C)C#N)cc1`, the Potency was 0.0469 µM (active) in the test on CRL-7250; 74.3 nM (active) in the test on HEK293; 1.18 µM (active) in the test on HaCat [1]; 93.5 nM (active) in the test on KB-3-1; 0.148 µM (active) in the test with NIH3T3 [2].

`CN(C)Cc1c(C(=O)NCCOc2ccc(C(=O)NO)cc2)oc2ccccc12`: the Potency is 4.69 µM (active) and 4.61 µM (active) with CRL-7250; 1.87 µM (active) and 1.16 µM (active) in the test on HEK293; 4.11 µM (active) in the test on HaCat [1]; 1.48 µM (active) and 1.3 µM (active) in the test with KB-3-1; 3.72 µM (active) and 3.26 µM (active) in the test with NIH3T3 [2]; 8.33 µM (active) with MCC-13. Besides, the Potency in the test on MCC-26 is 7.43 µM (active); in the test on MKL-2 it was 0.662 µM (active).

For the compound `CC1(C)CC(=O)c2c(C(F)(F)F)nn(-c3ccc(C(N)=O)c(NC4CCC(OC(=O)CN)CC4)c3)c2C1` (stereo not given), the Potency with CRL-7250 is 469 nM (active) and 231 nM (active); in the test with HEK293 it was 118 nM (active) and 58 nM (active); in the test on HaCat [1], 2.35 µM (active) and 517 nM (active); in the test on KB-3-1 it was 105 nM (active); with NIH3T3 [2], 418 nM (active) and 366 nM (active); in the test on UISO, 0.264 µM (active). For the same compound, the Potency result with MKL-2 was “inactive”.

Consider `COC(=O)Nc1ccc(-c2nc(N3CCOCC3)c3cnn(C4CCN(Cc5cccnc5)CC4)c3n2)cc1`, for which the Potency in the test on CRL-7250 is 118 nM (active) and 1.3 µM (active); in the test with HEK293, 66.2 nM (active) and 1.46 µM (active); with HaCat [1], 13.2 µM (active); in the test with KB-3-1, 132 nM (active) and 1.64 µM (active); in the test on NIH3T3 [2] it was 83.3 nM (active) and 920 nM (active); with MCC-13, 14.8 µM (active). In addition, the Potency with MCC-26 was 8.33 µM (active); in the test with UISO, 1.87 µM (active).

For `C1=CCOCc2cc(ccc2OCCN2CCCC2)Nc2nccc(n2)-c2cccc(c2)OCC1`, the Potency with CRL-7250 is 8.33 µM (active); in the test with HEK293 it was 3320 nM (active); with HaCat [1], 4.69 µM (active); with KB-3-1, 2960 nM (active); in the test with NIH3T3 [2], 7.43 µM (active); in the test on MCC-26 it was 9.35 µM (active). Besides, the Potency in the test on MKL-2 and with UISO was 11.8 µM (active) throughout.
